ssDAF-12 act: activates DAF-12 receptor from parasite S. stercoralis; HEK293 ssDAF-12/GRIP1 lit1-tk-luc reporter, luminescence; % of 3 µM dafachronic acid response; activation, % at 6.8 µM; 370,000 tested, 1% active; AID 652126;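 active means activation above the mean over all tested compounds plus 3 SD, cut at about 0.9% in these data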
hcDAF-12 act: H. contortus DAF-12 activation, primary screen; HEK293 hcDAF-12 lit1-tk-luc reporter, luminescence; 0% DMSO, 100% Δ7-dafachronic acid; 370,000 tested, 1.4% active; activation, % at 6.8 µM;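 active means activation above the mean of all tested compounds plus 3 SD, cut at about 5.5% in these data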
esBAF inh: inhibitors of esBAF chromatin remodeling in mouse ES cells. Bmi1-luciferase knock-in reporter, 24 h; 100% = twice the neutral-well signal. reporter increase, % at 12.5 µM. 350,000 tested, 2% active. AID 602393; in the data active means activation above about 40%;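 further: a rise in the Bmi1 reporter signal indicates esBAF inhibition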
hgDAF12 agonist: hgDAF-12 agonism, primary luciferase screen. HEK293 GAL4-hgDAF12 UAS-luciferase reporter, agonist luminescence; normalized to butyrate control. activation, % at 6.8 µM. 370,000 tested, 1.8% active;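 active means activation above a cutoff set at the mean of all screened compounds plus 3 SD, cut at about 10% in these data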
Wnt act: activates Wnt/beta-catenin signaling in a reporter cell assay; activation, % at 9.35 µM; 300,000 tested, 1.2% active; activator, plate reader; AID 743398; in the data active means activation above about 30%, passing the limit was not always enough
DAX1 inh: inhibitors of DAX1 repression of SF-1 activated StAR promoter; HEK293T StAR-luciferase reporter, SF-1/DAX-1 repression relief; inhibition, % at 6.8 µM; 370,000 tested, 1.1% active; AID 652010;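 active means inhibition above the mean over all tested compounds plus 3 SD, cut at about 3.6% in these data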;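 further: higher inhibition means more luminescence from relief of DAX-1 repression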
A number is an active result; - = inactive; ? = inconclusive; . = not tested or not shown. Compounds with a hit are over-represented: about 4.2% of the library has one in this group of screens.

SMILES	ssDAF-12 act	hcDAF-12 act	esBAF inh	hgDAF12 agonist	Wnt act	DAX1 inh
Cc1ccc(C(=O)/C=C/Nc2cccc(O)c2)cc1	-	-	-	-	.	-
C[C@H](CO)N1C[C@H](C)[C@@H](CN(C)S(=O)(=O)c2ccccc2)Oc2ccc(NS(=O)(=O)c3ccc(F)cc3)cc2CC1=O	.	.	-	.	.	.
CNC(=O)C[C@H]1CC[C@H]2[C@@H](COc3ccc(NC(=O)c4cccc(F)c4)cc3C(=O)N2C)O1	.	.	-	.	.	.
CN(C)S(=O)(=O)c1ccc(NC(=O)c2ccccn2)cc1	-	-	-	13	-	-
Cc1ccc(Cn2ccsc2=NC(=O)COC(=O)c2ccc(O)cc2O)cc1	-	-	47	-	-	-
C[C@@H]1CN([C@@H](C)CO)C(=O)c2cc(NC(=O)Nc3ccc(F)cc3)ccc2O[C@@H](C)CCCCO[C@@H]1CN(C)Cc1ccncc1	.	.	-	.	.	.
Cc1ccc(O)c(N=Cc2ccc(C)s2)c1	-	-	58.6	-	.	-
CC=Cc1ccc2n(c1=O)C[C@H]1[C@H](CO)[C@@H](C(=O)N3CCCCC3)N(Cc3ccccc3OC)[C@@H]21 (mixture of isomers)	.	.	-	.	.	.
N#CCNC(=O)c1cccn1-c1ncc(C(F)(F)F)cc1Cl	-	-	-	-	38	-
CCCNC(=O)c1cc(C2CCCN(S(=O)(=O)c3cccs3)C2)on1 (stereo not given)	1.1	-	-	-	-	-
Clc1cc(Cl)c2nc(N3CCCC3)sc2c1	-	-	.	11	36	-
C[C@H]1CCCCO[C@H](CN(C)Cc2ccncc2)[C@@H](C)CN([C@@H](C)CO)C(=O)c2cc(NC(=O)Nc3cccc4ccccc34)ccc2O1	.	.	-	.	.	.
CCOc1ccc(N2C(=O)c3ccccc3NC2(C)CC)cc1 (stereo not given)	-	-	-	12.1	?	3.7
CC(=O)COc1ccc2c3c(c(=O)oc2c1C)CCCCC3	-	-	45.0	-	.	-
CN(C)c1ccc(-c2ccc3c(=O)c4ccccc4n(C)c3c2)cn1	-	-	49	-	36	-
Cn1c(-c2ccc([N+](=O)[O-])cc2)nc2ccccc21	-	-	-	-	32	-
C[C@H](CO)N1C[C@H](C)[C@H](CN(C)CC2CCOCC2)Oc2cc(C#Cc3ccccc3F)ccc2S1(=O)=O	.	.	-	.	.	.
CC(C)C#Cc1ccc2c(c1)O[C@H](CN(C)Cc1cncnc1)[C@H](C)CN([C@H](C)CO)S2(=O)=O	.	.	-	.	.	.
COc1ccc(-c2cn3nc(C)c(C)nc3n2)cc1OC	-	-	47	-	?	-
COc1cc(/C=N/Nc2ccccn2)cc(OC)c1O	-	-	.	-	-	-
O=c1oc2ccccc2nc1/C=C(\O)c1ccccc1	-	-	.	-	40	-
C/C(=C\C(=O)c1ccc(C)cc1)Nc1cccc(O)c1	-	-	72	-	.	-
CCC(=O)Nc1ccc2c(c1)Cc1cc([N+](=O)[O-])ccc1-2	-	-	81	11	48	-
C(=N\Nc1nc2ccccc2[nH]1)/c1c[nH]c2ccccc12	-	-	.	-	.	-
Oc1ccc(Nc2ncnc3scc(-c4ccccc4)c23)cc1	-	-	.	-	-	-
SMILES	ssDAF-12 act	hcDAF-12 act	esBAF inh	hgDAF12 agonist	Wnt act	DAX1 inh
CCCC(=O)Nc1ccc2c(c1)C(=O)N(C)C[C@@H](OC)[C@@H](C)CN(CC1CCCC1)[C@H](C)CO2	.	.	-	.	.	.
Cc1noc(C)c1NC(=O)N(C)C[C@H]1Oc2ncc(/C=C/c3ccccc3)cc2C(=O)N([C@@H](C)CO)C[C@@H]1C	.	.	-	.	.	.
COc1ccc(N2CCN(Cc3nc4ccccc4n3C)CC2)cc1	1.8	-	.	-	-	-
CC(=O)N(C)C[C@@H]1Oc2cc(C#Cc3ccccn3)ccc2S(=O)(=O)N([C@H](C)CO)C[C@H]1C	.	.	-	.	.	.
CCN(CC)C(=O)c1sc2nc(-c3ccc(OC)cc3)cn2c1C	-	-	-	13	.	-
Nc1ccccc1Nc1cc(-c2ccccc2)nn1-c1cccc(Cl)c1	-	-	.	-	-	-
O=C(N[C@@H]1CC[C@H](CC(=O)N2CCc3ccccc3C2)O[C@@H]1CO)C1CCC1	.	.	-	.	.	.
Cc1ccc(N=Cc2nc(-c3ccco3)oc2O)cc1	-	-	48	-	37	-
CC(C)NC(=O)N1CC[C@@H]2[C@H]1c1cc(Br)ccc1N(C)[C@H]2CO	.	.	-	.	.	.

Source: PubChem BioAssay (several laboratories)
